From the supplement of paper PMC10849652
The full data set covers some 7,900 targets. This sample favours those with a hit. About 0.6% of all pairs of compound and target were hits.

How the values were obtained:
Experiment in all cases: log2 fold change, soluble protein after heating vs DMSO (PISA); higher = thermal stabilisation; K562 cells, 10 uM, 30 min; active = over 0.2 and 3.5 SD of the protein, either way, in both replicates (recomputed)
bafetinib = compound: Cc1ccc(NC(=O)c2ccc(CN3CC[C@H](N(C)C)C3)c(C(F)(F)F)c2)cc1Nc1nccc(-c2cncnc2)n1 [bafetinib]
How it was run: (§1)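 Soluble protein was quantified by TMTpro 16plex LC-MS/MS after channel sums were equalised. It was obtained as the supernatant after 21,000xg for 90 min from pooled aliquots of K562 cells (2×10^6 cells/mL, 10 μM compound, 30 min) heated for 3 min across 48°C-58°C and extracted in PBS with 0.5% NP-40 at 4°C. Thermal stability values are relative to control samples and come from duplicates. They are given as log2 fold changes.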

[1] = compound: Cc1cccc(CC(=O)N2CCc3c2ccc(-c2cn(C)c4ncnc(N)c24)c3F)n1
How it was run: as §1

nilotinib = compound: Cc1cn(-c2cc(NC(=O)c3ccc(C)c(Nc4nccc(-c5cccnc5)n4)c3)cc(C(F)(F)F)c2)cn1 [nilotinib]
How it was run: as §1

[2] = compound: Cc1nc(Nc2n[nH]c3c2CN(C(=O)N[C@H](CN(C)C)c2ccccc2)C3(C)C)c2sccc2n1
How it was run: as §1

dasatinib = compound: Cc1nc(Nc2ncc(C(=O)Nc3c(C)cccc3Cl)s2)cc(N2CCN(CCO)CC2)n1 [dasatinib]
How it was run: as §1

[3] = compound: Cc1ncc(-c2ccnc(Nc3ccc(S(C)(=O)=O)cc3)n2)n1C(C)C
How it was run: as §1

[4] = compound: Cn1cc(-c2ccc3c(c2)CCN3C(=O)Cc2cccc(C(F)(F)F)c2)c2c(N)ncnc21
How it was run: as §1

[5] = compound: Cn1cc(-c2ccc3nnc(C(F)(F)c4ccc5ncccc5c4)n3n2)cn1
How it was run: as §1

tipifarnib = compound: Cn1cncc1[C@@](N)(c1ccc(Cl)cc1)c1ccc2c(c1)c(-c1cccc(Cl)c1)cc(=O)n2C [tipifarnib]
How it was run: as §1

mubritinib = compound: FC(F)(F)c1ccc(/C=C/c2nc(COc3ccc(CCCCn4ccnn4)cc3)co2)cc1 [mubritinib]
How it was run: as §1

[6] = compound: NC(=O)Nc1cc(-c2cccc(F)c2)sc1C(=O)N[C@H]1CCCNC1
How it was run: as §1

[7] = compound: NC(=O)c1cnc(N[C@@H]2CCCC[C@@H]2N)nc1Nc1cccc(-n2nccn2)c1
How it was run: as §1

[8] = compound: NC1(c2ccc(-c3nc4ccn5c(=O)[nH]nc5c4cc3-c3ccccc3)cc2)CCC1
How it was run: as §1

[9] = compound: NCC(=O)Nc1ccc(-n2nc(C(F)(F)F)cc2-c2ccc3c(ccc4ccccc43)c2)cc1
How it was run: as §1

entinostat = compound: Nc1ccccc1NC(=O)c1ccc(CNC(=O)OCc2cccnc2)cc1 [entinostat]
How it was run: as §1

vorinostat = compound: O=C(CCCCCCC(=O)Nc1ccccc1)NO [vorinostat]
How it was run: as §1

citarinostat = compound: O=C(CCCCCCNC(=O)c1cnc(N(c2ccccc2)c2ccccc2Cl)nc1)NO [citarinostat]
How it was run: as §1

silmitasertib = compound: O=C(O)c1ccc2c(c1)nc(Nc1cccc(Cl)c1)c1ccncc12 [silmitasertib]
How it was run: as §1

[10] = compound: O=C1NC(=O)C(c2cnc3ccccn23)=C1c1cn2c3c(cc(F)cc13)CN(C(=O)N1CCCCC1)CC2
How it was run: as §1

[11] = compound: c1cc(OCCN2CCCCC2)cc(-c2n[nH]c3ccc(-c4nnc[nH]4)cc23)c1
How it was run: as §1

Measured: log2 fold change

PTPA (UniProt A6PVN8)
inactive: bafetinib -0.122 | [1] -0.084 | nilotinib -0.134 | [2] 0.008 | dasatinib 0.075 | [3] 0.013 | [4] -0.075 | [5] 0.05 | tipifarnib 0.232 | mubritinib 0.114 | [6] -0.015 | [7] -0.057 | [8] -0.062 | [9] -0.003 | entinostat -0.04 | vorinostat 0.099 | citarinostat -0.098 | silmitasertib 0.266 | [10] 0.05 | [11] -0.05

PDE6D (UniProt O43924)
UniProt O43924, sequence (O43924 whole entry, looked up): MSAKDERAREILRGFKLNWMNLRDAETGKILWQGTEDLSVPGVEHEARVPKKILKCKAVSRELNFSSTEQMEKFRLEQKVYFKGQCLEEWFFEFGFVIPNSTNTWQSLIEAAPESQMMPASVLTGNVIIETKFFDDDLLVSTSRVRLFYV
inactive: bafetinib 0.266 | [1] 0.169 | nilotinib 0.191 | [2] -0.238 | dasatinib 0.026 | [3] 0.011 | [4] 0.385 | mubritinib 0.565 | [6] 0.001 | [7] -0.113 | [8] 0.122 | [9] 0.025 | entinostat 0.125 | vorinostat -0.007 | silmitasertib 0.077 | [10] 0.009

PKM isoform 2 (UniProt P14618)
UniProt P14618, sequence (P14618 whole entry, looked up): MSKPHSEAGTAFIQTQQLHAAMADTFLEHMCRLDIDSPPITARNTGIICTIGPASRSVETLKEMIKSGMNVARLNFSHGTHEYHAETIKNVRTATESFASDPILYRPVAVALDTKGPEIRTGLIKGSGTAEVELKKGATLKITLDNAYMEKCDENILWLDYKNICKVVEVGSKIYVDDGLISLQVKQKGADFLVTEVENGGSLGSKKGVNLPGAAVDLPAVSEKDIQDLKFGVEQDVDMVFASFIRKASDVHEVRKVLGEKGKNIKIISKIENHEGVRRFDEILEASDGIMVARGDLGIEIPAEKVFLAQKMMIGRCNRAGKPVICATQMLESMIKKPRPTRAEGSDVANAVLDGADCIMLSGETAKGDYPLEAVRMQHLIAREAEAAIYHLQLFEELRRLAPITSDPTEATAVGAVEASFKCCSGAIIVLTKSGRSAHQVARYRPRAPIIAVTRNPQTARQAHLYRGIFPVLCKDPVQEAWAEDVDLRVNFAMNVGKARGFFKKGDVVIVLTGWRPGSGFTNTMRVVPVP
inactive: bafetinib -0.155 | [1] 0.029 | nilotinib 0.121 | [2] -0.104 | dasatinib -0.014 | [3] 0.198 | [5] 0.017 | tipifarnib 0.209 | mubritinib 0.05 | [6] 0.123 | [7] 0.175 | [8] -0.063 | [9] 0.116 | entinostat 0.05 | vorinostat -0.195 | citarinostat -0.075 | silmitasertib -0.052 | [10] 0.043 | [11] -0.093

PSMB9 (UniProt P28065)
UniProt P28065, sequence (P28065 whole entry, looked up): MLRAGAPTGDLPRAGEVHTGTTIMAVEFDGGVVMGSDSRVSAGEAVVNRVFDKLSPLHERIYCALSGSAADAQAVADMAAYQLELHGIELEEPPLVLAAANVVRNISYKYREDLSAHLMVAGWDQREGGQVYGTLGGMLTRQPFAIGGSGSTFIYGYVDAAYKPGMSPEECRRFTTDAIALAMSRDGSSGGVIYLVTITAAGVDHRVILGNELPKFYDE
inactive: bafetinib -0.22 | [1] -0.122 | [4] 0.054 | tipifarnib 0.03 | [6] -0.122 | [7] -0.102 | [9] 0.029 | entinostat -0.118 | vorinostat 0.086 | citarinostat -0.028 | [10] -0.061 | [11] 0

PIP4K2C (UniProt Q8TBX8)
UniProt Q8TBX8, sequence (Q8TBX8 whole entry, looked up): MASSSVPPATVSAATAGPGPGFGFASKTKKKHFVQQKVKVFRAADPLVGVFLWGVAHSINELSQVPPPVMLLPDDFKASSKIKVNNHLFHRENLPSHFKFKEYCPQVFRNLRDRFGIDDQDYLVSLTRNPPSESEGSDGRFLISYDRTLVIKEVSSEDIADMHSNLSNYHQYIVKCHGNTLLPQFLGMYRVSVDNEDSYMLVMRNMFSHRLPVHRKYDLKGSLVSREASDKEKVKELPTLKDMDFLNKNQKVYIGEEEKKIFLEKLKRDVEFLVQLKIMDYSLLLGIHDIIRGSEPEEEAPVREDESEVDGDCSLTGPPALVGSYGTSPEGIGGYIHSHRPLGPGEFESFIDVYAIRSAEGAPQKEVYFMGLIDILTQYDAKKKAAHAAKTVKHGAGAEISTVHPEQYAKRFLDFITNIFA
inactive: bafetinib 0.663 | [1] -0.112 | nilotinib 0.354 | [2] 0.053 | dasatinib -0.042 | [4] 0.144 | [5] 0.568 | tipifarnib -0.07 | mubritinib -0.084 | [6] 0.016 | [7] 0.192 | [8] -0.125 | [9] 0.293 | entinostat -0.027 | vorinostat -0.071 | citarinostat -0.036 | silmitasertib 0.497 | [10] 0.12 | [11] 0.036
active: [3] 1.25

PDSS2 (UniProt Q86YH6)
UniProt Q86YH6, sequence (Q86YH6 whole entry, looked up): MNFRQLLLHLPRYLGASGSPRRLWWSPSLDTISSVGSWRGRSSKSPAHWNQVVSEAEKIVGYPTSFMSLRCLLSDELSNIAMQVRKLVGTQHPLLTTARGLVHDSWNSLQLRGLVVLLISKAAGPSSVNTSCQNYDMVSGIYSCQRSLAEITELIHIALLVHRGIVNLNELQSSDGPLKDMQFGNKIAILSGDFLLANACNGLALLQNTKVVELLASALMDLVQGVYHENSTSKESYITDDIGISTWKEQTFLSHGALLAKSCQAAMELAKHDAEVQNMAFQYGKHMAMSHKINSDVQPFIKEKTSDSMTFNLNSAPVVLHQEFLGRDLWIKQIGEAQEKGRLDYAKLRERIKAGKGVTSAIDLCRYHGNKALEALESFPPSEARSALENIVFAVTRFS
inactive: bafetinib 0.077 | [1] 0.048 | nilotinib 0.029 | [2] 0.163 | dasatinib 0.06 | [3] -0.154 | [4] 0.052 | [5] 0.02 | tipifarnib -0.095 | [6] -0.108 | [7] -0.015 | [9] 0.011 | entinostat -0.009 | vorinostat 0.041 | citarinostat 0.018 | [10] 0.026 | [11] -0.029

POM121 (UniProt Q96HA1)
UniProt Q96HA1, sequence (Q96HA1 whole entry, looked up): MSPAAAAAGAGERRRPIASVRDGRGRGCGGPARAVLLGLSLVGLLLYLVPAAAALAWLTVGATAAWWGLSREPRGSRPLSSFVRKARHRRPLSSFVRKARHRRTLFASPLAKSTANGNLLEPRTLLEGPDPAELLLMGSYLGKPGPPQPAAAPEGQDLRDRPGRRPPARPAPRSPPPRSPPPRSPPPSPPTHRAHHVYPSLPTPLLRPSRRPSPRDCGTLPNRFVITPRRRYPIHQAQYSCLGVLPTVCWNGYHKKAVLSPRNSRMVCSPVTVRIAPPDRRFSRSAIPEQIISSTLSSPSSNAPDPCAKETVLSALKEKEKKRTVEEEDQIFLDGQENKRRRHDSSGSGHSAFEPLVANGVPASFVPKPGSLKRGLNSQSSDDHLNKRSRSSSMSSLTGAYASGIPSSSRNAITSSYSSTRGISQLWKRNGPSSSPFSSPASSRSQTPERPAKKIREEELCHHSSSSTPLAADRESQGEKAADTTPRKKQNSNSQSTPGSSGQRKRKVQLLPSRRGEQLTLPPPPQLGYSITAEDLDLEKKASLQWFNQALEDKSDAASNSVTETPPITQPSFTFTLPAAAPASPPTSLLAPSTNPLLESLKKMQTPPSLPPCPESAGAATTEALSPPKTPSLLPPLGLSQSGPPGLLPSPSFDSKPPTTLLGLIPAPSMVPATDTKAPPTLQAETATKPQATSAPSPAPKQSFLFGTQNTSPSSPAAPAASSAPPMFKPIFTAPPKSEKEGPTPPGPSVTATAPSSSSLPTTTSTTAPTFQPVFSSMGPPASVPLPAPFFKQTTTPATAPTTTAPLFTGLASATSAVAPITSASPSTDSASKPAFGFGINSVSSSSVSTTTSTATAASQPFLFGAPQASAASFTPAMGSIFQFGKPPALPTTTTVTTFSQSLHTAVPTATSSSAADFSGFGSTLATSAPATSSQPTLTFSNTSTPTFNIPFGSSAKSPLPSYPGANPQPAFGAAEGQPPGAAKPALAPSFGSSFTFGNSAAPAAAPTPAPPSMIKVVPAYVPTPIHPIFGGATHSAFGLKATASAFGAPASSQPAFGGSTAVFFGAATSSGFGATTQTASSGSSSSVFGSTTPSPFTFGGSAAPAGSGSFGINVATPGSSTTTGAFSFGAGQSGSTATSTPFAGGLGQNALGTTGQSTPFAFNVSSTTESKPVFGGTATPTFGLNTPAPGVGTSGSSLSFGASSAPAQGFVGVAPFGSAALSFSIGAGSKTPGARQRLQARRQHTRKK
inactive: bafetinib -0.114 | [1] 0.012 | nilotinib 0.135 | [2] 0 | dasatinib -0.051 | [3] -0.177 | [4] -0.081 | [5] -0.063 | tipifarnib 0.021 | [6] -0.015 | [7] -0.199 | [9] -0.083 | entinostat 0.01 | vorinostat 0.055 | citarinostat 0.045 | [10] 0.05 | [11] -0.045

PRG4 (UniProt Q92954)
inactive: bafetinib -0.095 | [1] 0.104 | nilotinib -0.05 | [2] 0.065 | dasatinib 0 | [3] 0.258 | [4] 0.203 | [5] 0.068 | mubritinib -0.016 | [6] -0.168 | [7] -0.113 | [8] -0.16 | [9] -0.068 | entinostat -0.156 | vorinostat 0.201 | citarinostat -0.015 | silmitasertib 0 | [10] -0.109 | [11] -0.097
